# High-throughput results (PubChem BioAssay)
# A selection: hits, their analogues and other compounds. The true share with any hit is near 2.8%.
# SNCA viab count = reduces viability of HEK-293 SNCA reporter cells. 150,000 tested, 0.12% active. AID 1671193. HEK-293-SNCA-luc viability, GF-AFC fluorescence, 24 h. Potency, µM (doses to about 57.1 µM), inactives show at the highest dose activity change, negative = cytotoxicity, usual class: cytotoxic;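 note: potency is the fitted concentration of half-maximal effect; 0% = DMSO-treated cells and -100% = medium-only wells without cells; nearly all actives have a fitted effect of over 30% in size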
#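 HEK-293-SNCA-luc cells (1500/well) plated 24 h, then exposed 24 h to a dilution series; GF-AFC added 30 min at 37C, fluorescence 405/540 nm; normalised to medium-only and DMSO wells, Hill fit.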
# IP6K1 inh = IP6K1 kinase inhibition | activity change, % (series mostly up to about 58 µM) | 140,000 tested, 0.81% active | IP6K1 kinase, ADP-Glo luminescence, 2 h; stronger effect = lower value | Q92551 | AID 1645851; in the data active = activity change below about -25%; note: % is set by controls: 0 for no effect and ±100 for the full control effect
#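 ADP-Glo luminescence measures ADP made by human IP6K1 during a 2 h RT reaction with ATP/IP6 (mix at 1.3 mM/130 uM); top library doses 57.5 and 19.1 uM final.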
# KDM5B inh = inhibitors of human KDM5B histone demethylase; Q9UGL1; KDM5B demethylase, FDH-coupled NADH fluorescence (FDH is formaldehyde dehydrogenase); Potency, µM (highest dose often 57.7 µM), most hits filed as inhibitors; 220,000 tested, 2.6% active; note: potency is the fitted concentration of half-maximal effect; 0% is about no effect; nearly all actives have a fitted effect of over 70% in size
# Target sequence (Q9UGL1 whole entry, looked up): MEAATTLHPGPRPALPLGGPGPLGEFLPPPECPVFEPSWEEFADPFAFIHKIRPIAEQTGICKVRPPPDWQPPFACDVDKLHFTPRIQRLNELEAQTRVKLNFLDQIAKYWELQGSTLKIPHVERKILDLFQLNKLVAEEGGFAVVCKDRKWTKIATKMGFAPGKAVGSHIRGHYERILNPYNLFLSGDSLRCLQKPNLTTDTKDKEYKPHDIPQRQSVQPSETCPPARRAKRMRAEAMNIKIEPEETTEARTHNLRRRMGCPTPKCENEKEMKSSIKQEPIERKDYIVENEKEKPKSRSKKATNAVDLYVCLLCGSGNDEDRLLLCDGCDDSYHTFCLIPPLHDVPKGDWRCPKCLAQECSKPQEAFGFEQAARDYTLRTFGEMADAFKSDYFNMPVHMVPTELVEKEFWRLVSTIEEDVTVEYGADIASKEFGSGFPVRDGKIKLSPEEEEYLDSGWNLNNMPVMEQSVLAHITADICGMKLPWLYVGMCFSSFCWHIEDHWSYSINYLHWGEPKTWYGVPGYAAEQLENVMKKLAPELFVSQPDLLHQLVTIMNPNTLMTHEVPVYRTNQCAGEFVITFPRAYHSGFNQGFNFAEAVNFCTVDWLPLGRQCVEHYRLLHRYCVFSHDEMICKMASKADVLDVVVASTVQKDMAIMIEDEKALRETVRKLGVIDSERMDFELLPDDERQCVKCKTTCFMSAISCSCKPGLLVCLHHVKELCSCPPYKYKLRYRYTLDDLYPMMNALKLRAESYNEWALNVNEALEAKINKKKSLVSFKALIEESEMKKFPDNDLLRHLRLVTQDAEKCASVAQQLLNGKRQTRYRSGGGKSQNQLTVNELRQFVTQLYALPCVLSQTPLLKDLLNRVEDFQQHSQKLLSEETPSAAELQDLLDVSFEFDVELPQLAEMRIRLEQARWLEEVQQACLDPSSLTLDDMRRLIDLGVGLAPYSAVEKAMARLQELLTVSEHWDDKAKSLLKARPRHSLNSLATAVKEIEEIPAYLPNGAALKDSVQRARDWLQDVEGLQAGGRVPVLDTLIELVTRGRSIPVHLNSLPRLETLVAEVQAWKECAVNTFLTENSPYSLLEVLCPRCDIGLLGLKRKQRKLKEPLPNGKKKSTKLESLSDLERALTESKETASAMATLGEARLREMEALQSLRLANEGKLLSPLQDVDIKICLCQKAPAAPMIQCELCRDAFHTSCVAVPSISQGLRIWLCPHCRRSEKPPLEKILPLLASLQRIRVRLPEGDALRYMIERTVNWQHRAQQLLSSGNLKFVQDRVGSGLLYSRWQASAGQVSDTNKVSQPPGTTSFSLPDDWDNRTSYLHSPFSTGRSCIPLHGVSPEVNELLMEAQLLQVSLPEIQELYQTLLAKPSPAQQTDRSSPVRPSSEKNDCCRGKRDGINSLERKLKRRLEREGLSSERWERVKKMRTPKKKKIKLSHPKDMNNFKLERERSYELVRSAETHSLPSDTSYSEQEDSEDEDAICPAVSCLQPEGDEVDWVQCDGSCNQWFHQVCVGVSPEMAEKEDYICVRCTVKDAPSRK
#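 Compound dilutions met 200 nM (final) KDM5BΔAP for 10 min at room temperature before substrate addition. The substrate mix held 12.5 µM H3K4me3 with cofactors 25 µM α-ketoglutarate and 50 µM Fe²⁺. NADH signal gain over 30 min defined activity.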
# SNCA expr inhib = SNCA gene expression inhibition | HEK-293 SNCA-luciferase knock-in, luminescence, 24 h | Potency, µM (series often up to 57.2 µM), without a hit: at the top dose activity change, negative = inhibition, most hits filed as inhibitors | 140,000 tested, 0.17% active | AID 1671194;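 note: potency is the fitted concentration of half-maximal effect; plate controls were DMSO cells for no effect and cell-free wells for full effect; nearly all actives have a fitted effect of over 45% in size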
# IP6K1 conf = human IP6K1 inhibition, confirmatory; shares compounds with IP6K1 inh; recombinant IP6K1 kinase, ADP-Glo luminescence, 2 h; Potency, µM (series often up to 49 µM), for inactives: at the top dose activity change, negative = inhibition, usual class: inhibitors; 1,200 tested, 13% active; note: potency is the fitted concentration of half-maximal effect; % is set by controls: 0 for no effect and ±100 for the full control effect; nearly all actives have a fitted effect of over 65% in size
# Starred values were filed as active, the others as inactive; i = inactive; ? = inconclusive; . = not tested or not shown; [ ] = another dose, or the depositor's remark. Unless noted, calls come from the whole dose curve; as a rule, active = well fitted curve in the direction sought with a large enough effect; inconclusive = small, poorly fitted or top-dose-only effect, or another doubt; inactive = no such curve, though single readings can be large; an effect the other way counts as inactive or inconclusive.
SMILES,SNCA viab count,IP6K1 inh,KDM5B inh,SNCA expr inhib,IP6K1 conf
CCC(=O)OCCCNc1nc(-c2ccc(Cl)cc2)nc2ccccc12,-9%,-25*,?,11%,?
Cc1ccc(CS(=O)(=O)c2ncc(Cl)c(C(=O)Nc3nc4ccc(F)cc4s3)n2)cc1,9%,-28*,?,?,-15%
C=CCN(Cc1nc(-c2ccccc2)no1)Cc1nccn1C,-6%,-38*,i,70%,-12%
CC(=O)N1CCc2c(sc3c2c(=O)n(-c2cccc(Cl)c2C)c(=O)n3Cc2ccccc2C)C1,?,18,i,-7%,.
COc1ccc(-c2cc3c(=O)n(CCNC(=O)c4ccc(C)c(F)c4)ccn3n2)cc1,-4%,-9,?,109%,.
O=C(NCc1cccc(Cl)c1)c1cc2c(s1)-c1ccccc1OC2,13%,-26*,?,-9%,-14%
Cc1cn2nc(C(=O)Nc3ccc4c(c3)OCO4)cc2c(N2CCCC2)n1,4%,6,?,44%,.
Cc1cc(C)cc(OCC(=O)Nc2ccc(C(=O)N(C)C)cc2)c1,.,.,i,.,.
CCN(CC)CCNC(=O)Cc1nn(C)c(=O)c2ccccc12,.,.,i,.,.
O=C(NCCCCCCCN1CCCC1)c1ccco1,.,.,i,.,.
C[N+](C)(C)CCCCOC(=O)C12CC3CC(CC(C3)C1)C2,.,.,i,.,.
c1ccc(-c2ccnc(NCCOc3cccc4cccnc34)n2)nc1,-29%,-31*,20µM*,123%,-14%
CC(C)c1nc2ccc(C(=O)NCCCN3CCN(c4cccc(Cl)c4)CC3)cc2o1,-13%,-34*,?,56%,?
COc1cccc(F)c1-c1ccc2c(n1)c(=O)ncn2Cc1ccccc1,-7%[87.6 µM],8,i,1%[87.6 µM],.
O=C1Nc2ccc(I)cc2/C1=C/c1cc(Br)c(O)c(Br)c1,-9%,.,.,7%,2.9µM*
CCOc1ccc(C2C(C(=O)OC)=C(C)NC3=C2C(=O)c2ccccc23)cc1OC (stereo unspecified),?,-27*,?,39%,?
CCCc1nnc(NC(=O)c2nc(S(=O)(=O)Cc3ccc(C)cc3)ncc2Cl)s1,28µM*,-33*,?,5µM*,?
Cc1ccc(N2CC(NC(=O)c3ccco3)CC2=O)cc1C (stereo unspecified),-2%,-25*,i,0%,-10%
CCCCN(CC)C(=O)C1CCC(CNS(=O)(=O)c2cccc3nsnc23)CC1 (stereo unspecified),-8%,-30*,i,-25%,-4%
CCC1(C)Cc2c(sc3nc(SC)n(-c4ccc(C)cc4)c(=O)c23)CO1 (stereo unspecified),11%,-50*,i,6%,22%
CN(C)C(=O)N1C2CCC1CN(c1ccc(C(F)(F)F)cc1)C2,-11%,-27*,i,?,?
